# Only some compounds are listed: those with a hit (about 12% of all), similar ones and a draw of the others.
# BAZ2B block: qHTS Assay for Inhibitors of BAZ2B; Potency, µM (series often up to 114 µM), for the others: top-dose activity change, negative = inhibition, most hits filed as inhibitors; Bromodomain adjacent to zinc finger domain protein 2B (Homo sapiens), Q9UIF8; 4.4% of 360,000 active; AlphaScreen BAZ2B-H3K14Ac peptide displacement; also: % is scaled to controls: 0 for no effect and ±100 for the full control effect; nearly all actives have a fitted effect of over 60% in size
#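 In this displacement format the biotinylated H3(5-23) peptide acetylated at Lys14 serves as ligand at 50 nM, with BAZ2B at 50 nM in PBS pH 7.4 containing 0.01% Tween-20. Donor and acceptor beads are 10 ug/mL final.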
# HP1b binding inh: HTS for Inhibitors of HP1-beta Chromodomain Interactions with Methylated Histone Tails; 0.56% of 390,000 active; AID 540317, 2011; Chromobox protein homolog 1 (Homo sapiens), P83916; AlphaScreen HP1-beta / biotin-H3K9me3 peptide binding; Potency, µM (titrated, usually from 114 µM), without a hit: at the top dose activity change, negative = inhibition, actives largely listed as inhibitors; also: nearly all actives have a fitted effect of over 70% in size
#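 Compound inhibition of the preformed complex between 50 nM HP1-beta and 50 nM biotinylated H3K9me3 peptide was read by AlphaScreen. Buffer was PBS pH 7.4 with 0.01% Tween-20. Incubations ran 30 min at room temperature, with 10 ug/mL donor/acceptor beads.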
# JMJD2A Tudor: qHTS Assay for Inhibitors of JMJD2A-Tudor Domain. 4.4% of 390,000 active. AlphaScreen JMJD2A-Tudor / H3K4me3 peptide binding. Potency, µM (titrated, usually from 114 µM), for inactives: at the top dose activity change, negative = inhibition, usual class: inhibitors; also: % is scaled to controls: 0 for no effect and ±100 for the full control effect; nearly all actives have a fitted effect of over 50% in size
# TDP1 block: qHTS Assay for Inhibitors of Tyrosyl-DNA Phosphodiesterase (TDP1). Potency, µM (titrated, usually from 130 µM), inactives show at the top dose activity change, negative = inhibition, actives largely listed as inhibitors. 0.28% of 350,000 active. Tyrosyl-DNA phosphodiesterase 1 (Homo sapiens), Q9NUW8. AID 485290, 2010. recombinant TDP1, AlphaScreen DNA substrate cleavage; also: % is scaled to controls: 0 for no effect and ±100 for the full control effect; nearly all actives have a fitted effect of over 40% in size
#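 AlphaScreen read-out: signal falls as enzyme removes the 3' tyrosine-FITC from a 5'-biotinylated DNA oligo (15 nM, 5 min, RT). Enzyme was E. coli-made recombinant Tdp1 at 1 nM, exposed to compound for 15 min beforehand; beads 10 ug/ml, 10 min.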
# Sfp inh: qHTS Assay for Inhibitors of Bacillus subtilis Sfp phosphopantetheinyl transferase (PPTase) | 4'-phosphopantetheinyl transferase ffp (Bacillus subtilis), Q9F4F7 | Biochemical Sfp PPTase activity, qHTS | Potency, µM, for the others: largest response in the series, negative = inhibition, hits mostly inhibitors | 3.5% of 310,000 active | AID 1490, 2009;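 also: the enzyme is Sfp with the accession as filed and its product quenches rhodamine fluorescence; 0% = enzyme reaction without inhibitor and -100% = no enzyme wells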
#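 Compounds were incubated with enzyme (final 15 nM) for 15 min at room temperature before substrate addition started the reaction. Fluorescence at 525 nm excitation, 598 nm emission was recorded immediately and after 30 minutes.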
# G9a block: qHTS Assay for Inhibitors of Histone Lysine Methyltransferase G9a | Histone-lysine N-methyltransferase EHMT2 (Homo sapiens), Q96KQ7 | G9a H3K9 monomethylation, AlphaScreen, 2 h | Potency, µM (series often up to 102 µM), for the others: at the highest dose activity, negative = inhibition, usual class: inhibitors | 8.8% of 350,000 active; also: % is scaled to controls: 0 for no effect and ±100 for the full control effect; nearly all actives have a fitted effect of over 75% in size
#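 Using a bead-based AlphaScreen, monomethylated H3K9 product from 2 h room-temperature reactions (G9a 20 nM, peptide 500 nM, SAM 20 uM) was detected with 0.5 ug/mL rabbit anti-H3K9me1 antibody.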
# An asterisk follows results filed as active; u = inconclusive; x = not tested or not shown; [ ] = another dose, or the depositor's remark. Calls follow the shape of the dose curve; as a rule, active = well fitted curve in the direction sought with a large enough effect; inconclusive = small, poorly fitted or top-dose-only effect, or another doubt; inactive = no such curve, though single readings can be large; an effect the other way counts as inactive or inconclusive. Potency is read from the fitted curve at half-maximal effect.
SMILES,BAZ2B block,HP1b binding inh,JMJD2A Tudor,TDP1 block,Sfp inh,G9a block
O=C(NC(=S)N1CCc2ccccc21)c1ccccc1Cl,-24%,-1%,-23%,3%,35%,1%
CC1(C)CC(=O)C2=C(C1)N1C(=C(C#N)C2c2ccccc2Cl)N=C(N)c2ccccc21 (stereo not given),u,27%,u,5%,4%,-10%
O=C(NC1CCCCCC1)c1ccc(S(=O)(=O)NCc2ccco2)cc1,10%,5%,0%,1%,2%,-4%[59 µM]
Cc1ccccc1CNC(=O)CCS(=O)(=O)c1cc2c3c(c1)CCN3C(=O)CC2,3%,37%,-16%,x,x,-7%[59 µM]
O=C(Nc1nc(-c2ccccn2)cs1)c1cc(S(=O)(=O)N2CCOCC2)ccc1F,22µM*,40%,79µM*,2%,x,u
CCCNC(=O)OC[C@@H]1O[C@H](CCO/N=C\c2ccc(C(=O)N3[C@H](c4ccc(C)cc4)[C@@H](C)CC[C@H]3C(=O)OC)cc2)C=C[C@@H]1Oc1ccc(OC)cc1,x,x,x,8%[21 µM],7%,x
O=C(NCc1n[nH]c(=S)n1Cc1ccccc1)c1ccc(Cl)cc1Cl,-14%,33%,-30%,4%,4%,u
CCC1Nc2ncnc(N3CCOCC3)c2N(Cc2ccc(OC)cc2)C1=O (stereo not given),x,29%,56µM*,1%,x,x
CCN1CCN(Cc2cccc(Oc3ccc(Cl)cc3)c2)CC1,79µM*,12%,-31%,1%,u,u
Cc1cc(Br)ccc1OCCCCN1CCC(C)CC1,u,u,2.5µM*,-3%,-8%,11µM*
O=C(Nc1cccnc1Cl)c1noc2c1CCc1ccccc1-2,-20%,30%,-10%,0%,10%,-42%
CC(=O)N1CCN(c2ccc(NCc3ccc(-c4cccc(Cl)c4)o3)cc2)CC1,x,u,40µM*,13%,x,x
OCc1ccccc1N=c1ssnc1Cl,u,x,x,4%,8.9µM*,-7%[2.33 µM]
Nc1ccc2nn(-c3ccc(F)cc3)nc2c1,0%,38%,29%,2%,2%,28%
CC(C)C[C@@H](CN)NC(=O)c1nc[nH]c1C(=O)N[C@@H](C)C(=O)CNC[C@H](C)NC(=O)c1nc[nH]c1C(=O)N[C@@H](C)C(=O)O,x,59%,50µM*,x,x,x
CCN1/C(=C2/SC(=S)N(NC(C)=O)C2=O)Sc2ccccc21,17%,34%,-5%,x,12%,x
Cc1ccc(NC(=O)Nc2nnc(SCC(=O)N3CCC(C)CC3)s2)cc1,-21%,40%,-10%,3%,x,3%[59 µM]
O=[S+]([O-])(c1ccc2c(c1)OCCO2)N1CCN([S+](=O)([O-])c2ccc(F)cc2Cl)CC1,x,x,-11%,x,x,x
CCOc1ccc(CSC(CC(=O)O)C(=O)O)cc1 (stereo not given),79µM*,47%,-4%,2%,-6%,x
COc1ccc(OC)c(NC(=O)CSc2sc3c(O)cc(=O)[nH]c3c2C#N)c1,u,u,16µM*,8%,-24%,u
CC1(C)CN(O)CCN1O,-28%,20%,-17%,8%,-13%,20µM*
COC(=O)c1cc2c(ccn2-c2ccc(F)cc2)n1C(C)C,u,u,u,8%,-23%,-8%[0.0925 µM]
C[n+]1cnn2c1SCC1(COC1)C2,-2%,4%,25µM*,x,3%,35µM*
CC(C)OCc1cc(CN2CCN(c3ccccc3)CC2)c(O)c2ncccc12,8.9µM*,21%,25µM*,13%,x,-10%[59 µM]
CCC(C)C(NC(=O)C(C)NC(=O)CNC(=O)OC(C)(C)C)C(N)=O (stereo not given),-1%,32%,-9%,3%,14%,4%
Cc1noc(Cn2c(=O)c3ccccc3n(CC(=O)Nc3ccc(Cl)cc3)c2=O)n1,0%,48%,4%,-6%,x,u
N#Cc1cc2c(nc1SCc1cccnc1)CCCC2,16%,-16%,u,1%,45µM*,u

# From PubChem
